Screening results as filed in PubChem.
Hits are enriched below; roughly 2.7% of the tested compounds scored in any of these assays.
DNA FID counter: counter-screen for HCV NS3 helicase inhibitors: DNA intercalator displacement. DNA fluorescent intercalator displacement, fluorescence. inhibition, % at 7.9 µM. 290,000 compounds, 0.17% hits; in the data active = inhibition above about 37%;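 also: higher means more ethidium bromide displaced from hairpin DNA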
PREPL inhibitor: inhibits the human prolyl oligopeptidase-like enzyme; recombinant PREPL, fluorescence polarization activity-based probe; inhibition, % at 5.96 µM; AID 2751; 320,000 compounds, 0.68% hits; Q4J6C6; in the data active = inhibition above about 43%
TMEM16A inh: blocks the mouse calcium-activated chloride channel TMEM16A; Q8BHY3; HEK293 TMEM16A/YFP iodide influx fluorescence, ionomycin; normalized B-score (activity score, 25-100; higher = stronger inhibition) at 10 µM; 310,000 compounds, 1.2% hits;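 active = ratio plate-corrected score three or more library SD toward inhibition, starting fluorescence score within five deviations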;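 also: score derived from kinetic fluorescence span divided by baseline fluorescence per well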
Target sequence (Q8BHY3 whole entry, looked up): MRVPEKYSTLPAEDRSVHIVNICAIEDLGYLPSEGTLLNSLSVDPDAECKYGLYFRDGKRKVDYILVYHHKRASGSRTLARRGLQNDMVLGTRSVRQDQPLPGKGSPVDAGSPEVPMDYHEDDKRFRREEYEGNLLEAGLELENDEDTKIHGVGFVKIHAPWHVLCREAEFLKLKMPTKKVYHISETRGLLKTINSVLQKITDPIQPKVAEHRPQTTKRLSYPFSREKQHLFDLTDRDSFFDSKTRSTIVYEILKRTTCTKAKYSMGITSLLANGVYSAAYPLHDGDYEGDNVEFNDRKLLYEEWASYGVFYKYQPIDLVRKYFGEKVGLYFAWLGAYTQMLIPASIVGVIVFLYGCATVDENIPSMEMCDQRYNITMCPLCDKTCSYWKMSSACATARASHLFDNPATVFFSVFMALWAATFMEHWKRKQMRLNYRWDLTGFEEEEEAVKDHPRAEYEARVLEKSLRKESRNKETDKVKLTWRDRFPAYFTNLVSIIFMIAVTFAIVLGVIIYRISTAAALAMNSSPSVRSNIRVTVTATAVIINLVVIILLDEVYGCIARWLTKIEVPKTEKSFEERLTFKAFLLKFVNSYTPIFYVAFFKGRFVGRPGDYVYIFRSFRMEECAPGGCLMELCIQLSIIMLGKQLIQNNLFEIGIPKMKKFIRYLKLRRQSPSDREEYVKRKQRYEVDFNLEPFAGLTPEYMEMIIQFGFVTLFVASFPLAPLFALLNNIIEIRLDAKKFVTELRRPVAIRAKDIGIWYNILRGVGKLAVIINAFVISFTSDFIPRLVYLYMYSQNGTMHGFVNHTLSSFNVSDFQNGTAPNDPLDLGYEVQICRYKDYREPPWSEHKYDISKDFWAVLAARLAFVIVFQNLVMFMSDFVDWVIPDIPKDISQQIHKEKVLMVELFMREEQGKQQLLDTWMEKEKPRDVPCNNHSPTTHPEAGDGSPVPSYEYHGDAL
PP1 inh: blocks human PP1-alpha phosphatase, a PP5 counter-screen. P62136. purified PP1alpha, OMFP fluorescence. inhibition, % at 6.7 µM. 320,000 compounds, 0.9% hits;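 active = inhibition above the mean inhibition of all tested compounds plus 3 SD, computed separately for each screening campaign, cut at about 15% in these data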
TMEM16A act: activators or potentiators of mouse TMEM16A chloride channel | Q8BHY3 | HEK293 TMEM16A/YFP-H148Q/I152L, iodide quench fluorescence; hits give low values | B-score at 10 µM | AID 623877 | 340,000 compounds, 0.3% hits;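 active = fluorescence-ratio B-score plate-corrected deviation score at least 3 library SD below zero, with starting fluorescence score within 5 deviations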;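 also: channel opened by trigger with iodide after compound preincubation; score built on the fluorescence ratio of max minus min over baseline; more negative score means more quench and so TMEM16A activation or potentiation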
PP5 inh: inhibitors of human protein phosphatase 5 (PP5); P53041; 320,000 compounds, 0.18% hits; AID 1987; inhibition, % at 6.7 µM; purified PP5c, OMFP substrate fluorescence;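 active = inhibition above the campaign's mean inhibition across all tested compounds plus 3 SD, cut at about 9.5% in these data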
PP1 confirm: confirmation of human PP1 phosphatase inhibitors; shares compounds with PP1 inh; purified PP1alpha, OMFP substrate fluorescence; inhibition, % at 6.7 µM; 1,900 compounds, 52% hits; AID 2358;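 active = mean PP1 inhibition above a set limit taken from the earlier primary screen, cut at about 15% in these data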
PP5 inh counter: PP5 phosphatase inhibition, counter-screen for PP1 inhibitors; shares compounds with PP1 inh; purified PP5c, OMFP fluorescence; inhibition, % at 6.7 µM; 1,900 compounds, 4% hits; AID 2360;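 active = mean PP5 inhibition over triplicate wells above about 9.5% taken from the earlier PP1 screen, limit read from the data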
Hits are given with their value; . = inactive; / = not tested or not shown.

SMILES	DNA FID counter	PREPL inhibitor	TMEM16A inh	PP1 inh	TMEM16A act	PP5 inh	PP1 confirm	PP5 inh counter
Cc1ccc(NC(=O)/C(C#N)=C/c2cn(CC(=O)NCc3ccco3)c3ccccc23)cc1C	.	.	.	32	.	.	31	.
O=C(NCC(O)c1ccc([N+](=O)[O-])cc1)Nc1ccccc1 (stereo not drawn)	.	.	.	.	.	.	/	/
CCOC(=O)c1cnc(-n2cc(C)cn2)nc1NCc1ccc2c(c1)OCO2	.	58	.	21	.	.	65	.
Nn1c(Cc2cccc3ccccc23)n[nH]c1=S	.	.	.	.	.	.	/	/
CCc1nnc(NC(=O)c2ccc(S(=O)(=O)N3CCCc4ccccc43)cc2)o1	.	.	.	35	.	.	28	.
Cc1nn(-c2ccccc2)c2nc3c(cc12)C(=O)CCC3	.	.	.	.	.	.	/	/
CC(C)(C)C1(O)CC(C(F)(F)F)=NN1C(=O)Cc1ccc([N+](=O)[O-])cc1 (stereo not drawn)	.	.	.	.	.	.	/	/
CC1=C(C(=O)Nc2ccccc2C)C2(CCCC2)C(C(N)=O)C(=O)N1 (stereo not drawn)	.	.	.	26	.	.	.	.
O=[N+]([O-])c1cc(Br)c(O)c(/C=N/Nc2nnnn2-c2cccc3ccccc23)c1	.	.	100	21	.	.	23	.
CCCCNC(=O)C(c1ccc(OCC(=O)OC)c(C(=O)OC)c1)N(CCOC)C(=O)CCCCCN1C(=O)NC(c2ccc(-c3ccccc3)cc2)C(C(=O)OCc2ccccc2)=C1C (stereo not drawn)	/	.	.	35	/	.	35	.
Cc1nc(S/C(=C/c2ccc(-c3ccc(C(=O)O)cc3)o2)C(=O)O)n[nH]1	.	.	.	.	.	.	/	/
O=c1cc(SCc2ccc(Cl)cc2Cl)nc[nH]1	/	/	/	/	.	/	/	/
Nc1nc(NC(=O)CCC(=O)O)nn1-c1ccccc1	.	.	.	.	.	.	/	/
CC(C)(C)NCC(=Cc1ccccc1)C(=O)c1ccccc1	/	/	/	/	.	/	/	/
Cc1[nH]c(=O)n(C(C)C)c(=O)c1Br	/	/	/	/	.	/	/	/
CN(CC(=O)Nc1cc(Cl)ccc1C#N)C1CCS(=O)(=O)C1 (stereo not drawn)	/	.	/	.	.	.	/	/
NC(=O)CC(NC(=O)Cc1cccc2ccccc12)c1ccc(NC2CCCCCC2)c([N+](=O)[O-])c1 (stereo not drawn)	/	.	.	24	.	.	24	.
CC1CCCN(C(=O)CN(c2ccccc2)S(=O)(=O)c2ccc(F)cc2)C1 (stereo not drawn)	/	.	/	.	.	.	/	/
O=C(O)C1=NN(c2ccccc2)C(=O)C1	.	.	.	29	.	.	.	.
CCc1cc(C(=O)OC)c(NC(=O)CN2CCN(C(=O)C3CCCO3)CC2)s1 (stereo not drawn)	.	.	.	.	.	.	/	/
O=C(O)c1cc2c(N3CCC(Cc4ccccc4)CC3)ncnc2s1	.	.	.	.	.	.	/	/
CC1(OC(=O)c2cccs2)C(=O)C=C2C=C(c3ccc(C#N)cc3)OC=C2C1=O (stereo not drawn)	/	.	.	21	/	.	.	.
CCN(CC)c1ccc(NC(=S)NC(=O)c2cccs2)cc1	.	.	.	.	.	.	/	/
COc1ccc(/C=C(\NC(=O)c2ccccc2)C(=O)NC2CCS(=O)(=O)C2)cc1 (stereo not drawn)	.	.	.	.	.	.	/	/
CC1CCN(C(=O)Cn2nc(C(F)(F)F)c3c2CCCC3)CC1	.	.	.	34	.	.	.	.
SMILES	DNA FID counter	PREPL inhibitor	TMEM16A inh	PP1 inh	TMEM16A act	PP5 inh	PP1 confirm	PP5 inh counter
COc1ccccc1NC(=O)C(=O)N/N=C(\C)CC(=O)Nc1ccc(OCc2ccccc2)cc1	.	.	.	19	.	.	24	.
CCOc1ccc(C2NC(=O)Cc3cc(OC)c(OC)cc32)cc1 (stereo not drawn)	.	.	.	24	.	.	.	.
COc1ccc(C(OCC(O)CNC(C)c2ccccc2)c2ccc(OC)cc2)cc1 (stereo not drawn)	.	.	.	.	.	.	/	/
CCCCN(C(=O)c1cccc(-n2cccc2)c1)c1c(N)n(Cc2ccccc2)c(=O)[nH]c1=O	/	.	.	34	.	.	.	.
COc1cc(/C=C2\C(=N)N3N=C(S(C)(=O)=O)SC3=NC2=O)cc(OC)c1OCCOc1ccccc1C	.	.	.	30	.	.	.	.
NC(=S)NN=C1C=CCCC1	/	/	/	/	.	/	/	/
CN(c1ccc(C(=O)Nc2cccnc2)cc1)S(=O)(=O)c1ccc(Cl)cc1	.	.	.	.	.	.	/	/
COc1ccc(S(=O)(=O)N(C)C[C@@H]2Oc3c(NS(=O)(=O)c4cn(C)cn4)cccc3C(=O)N([C@@H](C)CO)C[C@@H]2C)cc1	/	.	/	/	.	/	/	/
CN(CC(=O)Nc1ccccc1C(F)(F)F)C(=O)c1ccc(N2C(=O)CCC2=O)cc1	/	.	.	.	.	.	/	/
O=C(N/N=C/c1ccncc1)c1cccc(S(=O)(=O)Nc2ccc(Cl)cc2)c1	.	.	.	21	.	.	.	.
CCc1ccc(Nc2n[n+](-c3ccccc3)c(-c3ccc(OC)c(Br)c3)s2)cc1	.	.	.	20	.	.	.	.
Cc1cnc(C(=O)OC(C)C(=O)c2c(C)[nH]c3ccccc23)cn1 (stereo not drawn)	/	.	.	.	.	.	/	/
O=C1CCc2cc(S(=O)(=O)N3CCN(C(=O)c4ccco4)CC3)ccc2N1	.	.	.	71	.	.	.	.
CCn1cc(C(=O)O)c(=O)c2cc(F)c(N3CCN(C(=O)Nc4ccccc4)CC3)cc21	.	.	.	18	.	.	.	.
Cc1cccc(NC(=O)C2CCCN(S(=O)(=O)c3ccc4[nH]c(=O)ccc4c3)C2)c1 (stereo not drawn)	.	.	.	.	.	.	/	/
Cc1cc(/C=C2\C(=N)N3N=CSC3=NC2=O)c(C)n1Cc1ccccc1	.	.	.	.	.	.	/	/
Cc1nnc(NC(=O)c2ccc3ccccc3c2)o1	.	.	.	19	.	.	.	.
O=C(CSc1nc2ccccc2n1S(=O)(=O)c1ccccc1)N1CCCC1	.	.	.	.	.	.	/	/
C[C@@H]1O[C@@H](OC[C@H]2O[C@@H](Oc3cc(O)c4c(=O)cc(-c5ccc(O)c(O)c5)oc4c3)[C@H](O)[C@@H](O)[C@@H]2O)[C@H](O)[C@H](O)[C@H]1O	/	.	/	/	.	/	/	/
Nc1nccc(NCCSCc2ccccc2)n1	/	/	/	/	.	/	/	/
COc1ccc(CNc2nc(NCc3ccc(OC)cc3)c3[nH]cnc3n2)cc1	/	.	.	18	.	.	.	11
Cc1nnc2sc(-c3ccc(NC(=O)CSc4ccc(Cl)cc4)cc3)nn12	.	.	.	18	.	.	.	.
COc1ccc([N+](=O)[O-])cc1NC(=O)CS(=O)(=O)c1ccc(C)cc1	.	.	.	.	.	.	/	/
CCOC(=O)Cc1csc(NC(=O)c2sc3nc4ccc(CC)cc4cc3c2N)n1	.	.	.	30	.	.	25	.
